A short description of the test: qHTS profiling of the MIPE4 collection as inhibitors of Plasmodium falciparum (HB3) proliferation (AID 743347).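 Note: plate controls were DMSO vehicle wells for no effect and artemisinin wells for full effect.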 The conditions noted are these: P. falciparum HB3 in erythrocytes, SYBR Green DNA, 72 h; at 28.5 µM (top of the series) unless noted. A digest of the protocol:
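Erythrocytes infected with P. falciparum (0.3% parasitemia, 2.5% hematocrit) incubated with compounds 72 h at 37 C, 5% CO2. Lysis with saponin/Triton buffer containing SYBR Green I, overnight at room temperature in the dark; DNA fluorescence (485/535 nm) normalised to 0.29 uM artemisinin and DMSO.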
(In general: Quantitative high-throughput screening tests each substance at several concentrations.)
The compound `Oc1c(Cl)cc(Cl)c2cccnc12` showed a growth, % of control of 347%.

The compound `CN1CCN(c2c(F)cc3c(=O)c(C(=O)O)cn(CCF)c3c2F)CC1` displayed a growth, % of control of 99%.

`COc1cc(NCc2ccc3nc(N)nc(N)c3c2C)cc(OC)c1OC` came in with a growth, % of control of 19.6%.

Compound `COc1ccc(C(=O)CC(=O)c2ccc(C(C)(C)C)cc2)cc1` yielded a growth, % of control of 2.68%.

For `CCOc1cc(N)c(Cl)cc1C(=O)NCC1CN(Cc2ccc(F)cc2)CCO1` (stereo not drawn), the growth, % of control was found to be 99%.

Take `NS(=O)(=O)c1cc2c(cc1Cl)NC(C(Cl)Cl)NS2(=O)=O` (stereo not drawn): the growth, % of control turned out to be 60.5%.

Compound `Cc1cccc(N(C)C(=S)Oc2ccc3ccccc3c2)c1` displayed a growth, % of control of 50.4%.

For `COC(=O)Nc1nc2ccc(S(=O)c3ccccc3)cc2[nH]1` (stereo not drawn), the growth, % of control was 104%.

As to `CN(Cc1cc(Br)cc(Br)c1N)C1CCCCC1`, the growth, % of control was determined as 62.3%.

In the case of `CCOC(=O)c1ccc(C#Cc2ccc3c(c2)C(C)(C)CCS3)nc1`, the growth, % of control is 50.6%.

`C[C@@H](CN1CC(=O)NC(=O)C1)N1CC(=O)NC(=O)C1` yielded a growth, % of control of 65.5%.

`CCC(=O)O[C@]1(C(=O)SCF)[C@H](C)C[C@H]2[C@@H]3C[C@H](F)C4=CC(=O)C=C[C@]4(C)[C@@]3(F)[C@@H](O)C[C@@]21C`: the growth, % of control came out at 87.8%.

For the compound `CC(=O)[C@H]1CC[C@H]2[C@@H]3CC=C4C[C@@H](O)CC[C@]4(C)[C@H]3CC[C@]12C`, the growth, % of control came out at 65.7%.

Take `CN(CCOc1ccc(CC2SC(=O)NC2=O)cc1)c1ccccn1` (stereo not drawn): the growth, % of control turned out to be 60.7%.

`CCCCc1oc2ccc(NS(C)(=O)=O)cc2c1C(=O)c1ccc(OCCCN(CCCC)CCCC)cc1` registered a growth, % of control of 7.93%.

The compound `CCCCCCNC(=O)n1cc(F)c(=O)[nH]c1=O` returned a growth, % of control of 71.2%.

For `COCCCOc1cc(C[C@@H](C[C@H](N)[C@@H](O)C[C@H](C(=O)NCC(C)(C)C(N)=O)C(C)C)C(C)C)ccc1OC`, the growth, % of control turned out to be 86.2%.

On to `COc1cnc(NS(=O)(=O)c2ccc(N)cc2)nc1`, for which the growth, % of control was 58.8%.

In turn, `CC(N)C12CC3CC(CC(C3)C1)C2` (stereo not drawn) gave a growth, % of control of 96.9%.

The compound `CO[C@@H]1[C@@H](OC(N)=O)[C@@H](O)[C@H](Oc2ccc3c(O)c(NC(=O)c4ccc(O)c(CC=C(C)C)c4)c(=O)oc3c2C)OC1(C)C` had a growth, % of control of 45.7%.

On to `Cn1c(=O)c2c(ncn2CC(O)CO)n(C)c1=O` (stereo not drawn), for which the growth, % of control was found to be 56.5%.

Compound `O=c1oc2c(O)c(O)cc3c(=O)oc4c(O)c(O)cc1c4c23` gave a growth, % of control of 6.72%.

`CCCc1nc(C)c2c(=O)[nH]c(-c3cc(S(=O)(=O)N4CCN(CC)CC4)ccc3OCC)nn12` yielded a growth, % of control of 9.8%.

For `Cc1onc(-c2ccccc2Cl)c1C(=O)N[C@@H]1C(=O)N2[C@@H]1SC(C)(C)[C@@H]2C(=O)O`, the growth, % of control came to 108%.

Consider `CCOCC(O)COc1ccc(NC(=O)CC[S+](C)C)cc1` (stereo not drawn), for which the growth, % of control turned out to be 99.4%.

Consider `CNCC[C@H](Oc1cccc2ccccc12)c1cccs1`, for which the growth, % of control was 3.44%.

On to `Nc1ccc(S(=O)(=O)Nc2ccccn2)cc1`, for which the growth, % of control was determined as 54.6%.

In turn, `CCOC(=O)[C@H](CCc1ccccc1)N[C@H]1CCc2ccccc2N(CC(=O)O)C1=O` displayed a growth, % of control of 11.1%.

As for `C[C@@H](NCCCc1cccc(C(F)(F)F)c1)c1cccc2ccccc12`, the growth, % of control stood at 4.3%.

`O=C(NCC1CN(c2ccc(N3CCOCC3=O)cc2)C(=O)O1)c1ccc(Cl)s1` (stereo not drawn): the growth, % of control came out at 59.9%.

Compound `O=C(O)c1cccnc1` showed a growth, % of control of 87.4%.

`COc1c(N2CCNC(C)C2)c(F)cc2c(=O)c(C(=O)O)cn(C3CC3)c12` (stereo not drawn) yielded a growth, % of control of 21.7%.

For the compound `COc1ccc(-c2ccc3cc(C(=O)O)ccc3c2)cc1C12CC3CC(CC(C3)C1)C2`, the growth, % of control came out at 111%.

Values taken from PubChem BioAssay (NCATS).
